Assay outcomes deposited in PubChem by ICCB-Longwood Screening Facility, Harvard Medical School.
Many of the other results were omitted from the sample, so hits are more common in it than they were.
S aureus helic: blocks Staphylococcus aureus DNA helicase; purified S. aureus helicase, fluorescence unwinding assay; hit rate 0.05% among 120,000; AID 485395; inhibition, % (concentration not given with the values); in the data active = inhibition above about 25%, passing the limit was not always enough
HCMV UL50-53 inh: disrupts HCMV UL50-UL53 complex binding; AID 1918969; hit rate 0.15% among 190,000; HTRF UL50-UL53 interaction, normalized percent inhibition; inhibition, % (no concentration beside the values); in the data active = inhibition above about 27%, passing the limit was not always enough
Sa growth 42C: inhibitors of Staphylococcus aureus growth at 42 °C | relative growth, % (concentration not given with the values) | S. aureus RN4220 growth, OD600, 20 h; active compounds read low | AID 720641 | hit rate 0.53% among 170,000;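 active = relative growth at most 50% at the other temperature and 20+ points below 30 °C, or under 10% at both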
Hits are given with their value; i = inactive; nt = no result given; ! = repeats disagree.

SMILES	S aureus helic	HCMV UL50-53 inh	Sa growth 42C
COc1cccc(OC)c1/C(O)=C(\C#N)c1nc2ccccc2s1	i	i	1.4
CCC1CCCCN1C(=O)CN1C(=O)CSc2ccc(S(=O)(=O)N(CC)CC)cc21 (stereo unspecified)	nt	i	nt
CO[C@H]1C[C@H](O[C@H]2[C@H](C)[C@@H](OC3O[C@H](C)C[C@H](N(C)C)[C@H]3O)[C@@H](C)C[C@]3(CO3)C(=O)[C@H](C)[C@@H](O)[C@@H](C)[C@@H](C)OC(=O)[C@@H]2C)O[C@@H](C)[C@@H]1O (stereo partly specified)	nt	i	-0.6
CNC(=O)CN1C(=O)CSc2ccc(C(=O)N3CCCC3)cc21	nt	i	nt
c1ccc(-c2nn(-c3ccccc3)c3c2cnc2ccccc23)cc1	i	nt	i
CC[C@@H]1OC(=O)C[C@H](O)[C@@H](C)[C@@H](O[C@@H]2O[C@H](C)[C@@H](O[C@H]3C[C@@](C)(O)[C@@H](O)[C@H](C)O3)[C@H](N(C)C)[C@H]2O)[C@@H](C=O)C[C@@H](C)C(=O)/C=C/C(C)=C\[C@@H]1CO[C@H]1O[C@@H](C)[C@H](O)[C@H](OC)[C@@H]1OC	nt	i	-1.0
NC(=S)N/N=C(/C(=O)c1ccccn1)c1ccccn1	i	i	i
Cc1ccc(O)c(NC(=O)C2CC(c3ccc(Cl)cc3)=NO2)c1 (stereo unspecified)	i	i	i
CCCn1c(=O)c2sccc2n2c(SCC(=O)Nc3ccc(C(=O)OCC)cc3)nnc12	nt	i	nt
C=C1C2(C(=O)Nc3ccccc3OC)CCC(C2)C1(C)C (stereo unspecified)	i	i	i
COCCN1COc2c(cc(Cl)c3cccnc23)C1	i	i	0.9
N=C(N)SCc1cn(-c2ccccc2)nc1-c1ccc(Br)cc1	i	i	1.1
O=C(N=Nc1c(O)[nH]c(=O)[nH]c1=O)c1ccccn1	i	i	i
COc1cc(C=C2C(=O)N(C)C(=O)N(C)C2=O)ccc1OS(=O)(=O)c1ccccc1[N+](=O)[O-]	nt	43.0	nt
Cc1cc2oc(=O)cc(C)c2c(=O)[nH]1	i	i	i
Cc1nn(C)c(C)c1NC(=O)CNC(=O)Cc1cccc2ccccc12	i	i	i
Ic1ccc(OCCCCn2ccnc2)cc1	i	i	1.3
Cc1nc(-c2cccc(NC(=O)/C=C\C(=O)O)c2)cs1	i	i	nt
Cc1cccc(Nc2nc3nonc3nc2Cl)c1	i	i	-0.4
CC1(C)S[C@@H]2C(NC(=O)C(C(=O)O)c3ccccc3)C(=O)N2C1C(=O)O (stereo partly specified)	nt	i	nt
O=C1CN(C(=O)c2ccc3c(c2)OCO3)C(c2ccccc2)c2cc(F)ccc2N1 (stereo unspecified)	i	i	i
CSc1nc2c([nH]c3ccccc32)c(=O)n1C	i	i	i
Cn1nc(C(C)(C)C)cc1NC(=O)Nc1ccc(Cl)cc1	nt	i	nt
CC1(C)C(=O)N(CC(=O)NCc2ccccc2)c2ccccc21	nt	i	nt
CCOc1ccc(NC(=S)NCCCn2ccnc2)cc1	i	nt	i
SMILES	S aureus helic	HCMV UL50-53 inh	Sa growth 42C
Cc1nc2c(C(=O)NCc3ccccc3)c[nH]n2c(=O)c1Cl	i	nt	i
NCc1cn(-c2ccccc2)nc1-c1ccccc1	i	i	i
Cc1ccc(Nc2nnc(C)c(=O)[nH]2)cc1	i	i	i
NC(=S)COc1ccc(F)cc1	25.0	i	i
O=C(Cc1ccc2c(c1)OCCO2)Nc1cccc(C(F)(F)F)c1	i	i	i
C/C(CN1C(=O)c2ccccc2C1=O)=N/NC(=O)c1ccccc1O	i	i	i
CCOc1cc(/C=C2/C(=O)N(c3ccccc3)N=C2C)ccc1OS(=O)(=O)c1ccccc1[N+](=O)[O-]	nt	i	nt
Oc1ccc2c(c1)c(-c1ccccc1)nn2-c1ccccc1	i	i	19.7
O=C(OCCn1ccnc1)c1ccc(-c2ccccc2)cc1	i	i	3.0
c1ccc(-c2ccc3c(c2)c2c4n3CCN=C4CCC2)cc1	i	i	-0.2
COc1cccc(OC)c1C(=O)N[C@@H]1C(=O)N2[C@@H]1SC(C)(C)[C@@H]2C(=O)O	nt	i	-0.7
Cc1onc(-c2c(Cl)cccc2Cl)c1C(=O)NC1C(=O)N2C1SC(C)(C)C2C(=O)O (stereo unspecified)	nt	i	nt
CC(C)N1CCC(=NNc2cccc(C(=O)O)c2)CC1	i	i	i
Clc1cccc(Cl)c1OCCCn1ccnc1	i	i	i
O=C(CC(NCC1CCCO1)C(=O)O)Nc1cccc(Cl)c1Cl (stereo unspecified)	i	i	nt
Cc1onc(-c2ccccc2)c1C(=O)NC1C(=O)N2[C@@H]1SC(C)(C)[C@@H]2C(=O)O (stereo partly specified)	nt	i	-0.9
Cn1nccc1NC(=O)Nc1ccc(Cl)cc1	i	65.6	i
CC(Cc1ccccc1)Nc1nc2c(S(=O)(=O)c3ccccc3)nnn2c2ccsc12 (stereo unspecified)	nt	i	nt
CCC1CCCCN1C(=O)Cn1cc(S(=O)(=O)N(C)C)ccc1=O (stereo unspecified)	29.0	i	i
O=C(N=Nc1c2ccccc2c2nc3no[nH]c3nc12)c1ccccc1O	i	i	0.6
CC1(C)SC2C(NC(=O)Cc3ccccc3)C(=O)N2C1C(=O)O (stereo unspecified)	nt	i	nt
N#CC(C#N)=C(N)COc1ccc(F)cc1	nt	i	nt
Cc1ccc2c(c1)c1c3n2CC(O)CN=C3CCC1 (stereo unspecified)	i	i	i
CO[C@H]1C[C@H](O[C@H]2[C@H](C)[C@@H](OC3O[C@H](C)C[C@H](N(C)C)[C@H]3OC(C)=O)[C@@H](C)C[C@]3(CO3)C(=O)[C@H](C)[C@@H](OC(C)=O)[C@@H](C)[C@@H](C)OC(=O)[C@@H]2C)O[C@@H](C)[C@@H]1OC(C)=O (stereo partly specified)	nt	i	i
Cc1ccc(NC2=CC(=O)c3sc(C)nc3C2=O)cc1	nt	103.2!	nt
SMILES	S aureus helic	HCMV UL50-53 inh	Sa growth 42C
Cc1cccc(Nc2nc3nonc3nc2N2CCC(C)CC2)c1	nt	i	nt
O=C(CCn1ccnc1)OCc1ccccc1	i	i	i
Cc1nc2c(-c3ccccc3)c(C)[nH]n2c(=O)c1Cc1ccc(Br)cc1	nt	i	0.1
COc1cccc2c1C(=O)c1c(O)c3c(c(O)c1C2=O)C[C@@](O)(C(=O)CO)C[C@@H]3O[C@H]1C[C@H](N)[C@H](O)[C@H](C)O1	nt	i	1.8!
COc1cccc2c1C(=O)c1c(O)c3c(c(O)c1C2=O)C[C@@](O)(C(=O)CO)CC3OC1CC(N)C(O)C(C)O1 (stereo partly specified)	nt	i	nt
Cc1ccc(Cc2c(C)nc3c(-c4ccccc4)c(C)[nH]n3c2=O)cc1	nt	i	i
Cc1nc2c(C(=O)NCc3ccccc3)c[nH]n2c(=O)c1Cc1ccccc1Cl	nt	nt	0.7
Cc1onc(-c2c(Cl)cccc2Cl)c1C(=O)N[C@@H]1C(=O)N2[C@@H]1SC(C)(C)[C@@H]2C(=O)O	nt	i	-0.4
CC(C)(C)c1ccc(OCCCn2ccnc2)cc1	i	i	2.3
CC[C@H]1OC(=O)C[C@@H](O)[C@H](C)[C@@H](O[C@@H]2O[C@H](C)[C@@H](O[C@H]3C[C@@](C)(O)[C@@H](O)[C@H](C)O3)[C@H](N(C)C)[C@H]2O)[C@@H](CC=O)C[C@@H](C)C(=O)/C=C/C(C)=C/[C@@H]1CO[C@@H]1O[C@H](C)[C@@H](O)[C@@H](OC)[C@H]1OC	nt	i	-0.2
COc1ccc(CCN2COc3c(cc(Cl)c4cccnc34)C2)cc1OC	i	i	nt
Cc1nc(-c2c[nH]c(C(=O)O)c2)cs1	49.0	i	i
